Common to all, as to test: NCI-60 one-dose screen, 48 h (100 = growth as untreated, 0 = no growth, -100 = all killed)
What all share (details): 10 µM unless noted

Test [1] deals with SK-MEL-2 melanoma.
Test [2] has as its system EKVX NSCLC.
Test [3] deals with SN12C renal.
Test [4] relates to UO-31 renal.
Test [5] relates to TK-10 renal.
For test [6], the system named is ACHN renal.
The subject of test [7] is CAKI-1 renal.
Test [8] concerns A498 renal.
Test [9] deals with CCRF-CEM leukemia.
In test [10] the test system is MOLT-4 leukemia.
Test [11] deals with SR leukemia.
Test [12] has as its system RPMI-8226 leukemia.
Test [13] relates to OVCAR-8 ovarian.
Test [14] relates to OVCAR-5 ovarian.
Test [15] has as its system OVCAR-4 ovarian.
The test system of test [16] is SK-OV-3 ovarian.
Test [17] has as its system IGROV1 ovarian.
Test [18] relates to OVCAR-3 ovarian.
Test [19] relates to HS 578T breast.
Test [20] deals with NCI/ADR-RES ovarian.

Compounds without any hit were thinned out: in the full panel of roughly 83,000, 20% have a hit.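 Cells were grown in 96-well plates and exposed to the test compound at a single concentration for 48 hours; results are reported as percent growth, with values below 10 considered active.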 Unmarked numbers belong to inactive results. Calls of active or inactive are those of the source.

With `O=C(/C=C(O)/C=C/c1cccc2[nH]ccc12)/C=C/c1cccc2[nH]ccc12`, the growth in [1] is 85.9%; in test [2], 97.8%; in test [3] it was 82.5%; in [4], 52%; in test [5], 83.9%; in [6], 84.4%. Further, the growth in test [7] is 74.6%; in test [8] it was 112%; in [9], 65.4%; in test [10], 59.2%; in test [11], 10.3%; in test [12], 2.9% (active). Besides, the growth was 72.6% in test [13]; 99.7% in test [14]; 91.7% in test [15]; 85.6% in [16]; 70.3% in test [17]; 103% in test [18]. Further, the growth in test [19] was 91%; in test [20], 87.6%.

As for `CCCn1cnc2c(c1=N)C(c1ccc(F)cc1)c1sc3c(F)cccc3c1O2` (stereo not given), the growth was 45.8% in [1]; 76.5% in test [2]; 58.6% in [3]; 53.9% in [4]; 80.3% in test [5]; 56.8% in [6]. Further, the growth is 30.6% in [7]; 51.1% in test [8]; 20.4% in test [9]; 43.8% in test [10]; 28.8% in test [11]; 39.7% in test [12]. Further, the growth is 59.1% in test [13]; 81.4% in test [14]; 76.7% in [15]; 71% in test [16]; 46.2% in test [17]; 10.5% in [18]. The growth in test [19] is 28.7%; in test [20], 31.1%.

Consider `NC(N)=NS(=O)(=O)c1ccc(NC2=C(I)C(=O)c3ncccc3C2=O)cc1`, for which the growth is 106% in [1]; 105% in test [2]; 101% in test [3]; 75.1% in [4]; 118% in test [5]; 93.2% in [6]. Moreover, the growth in test [7] was 90.4%; in test [8] it was 97.2%; in [9], 107%; in [10], 103%; in [11], 104%; in test [12], 104%. Also, the growth in test [13] is 97.2%; in test [14], 112%; in test [15], 93%; in test [16] it was 87.8%; in test [17] it was 97.5%; in test [18], 95.3%. In addition, the growth in [19] was 103%; in test [20], 94.1%.

Consider `C#CC#CC#CC#CC#CC#CC#CC#CC[C@@H]1OC[C@@H](COC(=O)O[C@@H](C(=O)O[C@H]2C[C@@]3(O)[C@@H](OC(=O)c4ccccc4)[C@@H]4[C@]5(OC(C)=O)CO[C@@H]5C[C@H](O)[C@@]4(C)C(=O)[C@H](OC(C)=O)C(=C2C)C3(C)C)[C@@H](NC(=O)c2ccccc2)c2ccccc2)O1`, for which the growth in test [1] is 105%; in test [2] it was 35.2%; in test [3], 21.4%; in test [4], 35.2%; in test [5], 123%; in test [6], 26.5%. In addition, the growth in [7] is 81.3%; in [8], 52.9%; in test [9], 6.05% (active); in test [10] it was 9.3% (active); in [11], 3.63% (active); in test [12] it was 5.29% (active). The growth in test [13] is 94.7%; in [14] it was 5.15% (active); in test [15] it was 83.9%; in test [16], 98.6%; in test [17] it was 19.3%; in test [18], 100%. Besides, the growth in test [19] was 94.1%; in [20], 62.5%.

As to `CC1(C)N=C(N)N=C(N)N1c1cccc(CCc2ccccc2)c1`, the growth was 50.3% in [1]; 67.2% in test [2]; 32.4% in test [3]; 98.5% in [4]; 38.7% in test [5]; 105% in test [6]. For the same compound, the growth was 107% in test [7]; 82.7% in test [8]; 30.5% in test [9]; 30.5% in test [10]; 28.5% in test [11]; 26.5% in test [12]. The growth in test [13] was 52.6%; in [14], 49.2%; in test [15], 72.1%; in [16], 58.9%; in [17], 30.3%; in test [18], 22.8%. The growth in test [19] was 70.4%; in [20], 111%.

Take `COc1ccc(-c2cc(-c3ccccc3)nc(N3CCN(CCNc4ccnc5cc(Cl)ccc45)CC3)n2)cc1`: the growth in [1] was -9.46% (active); in test [2], 79.9%; in [3], -43.3% (active); in [4] it was -4.9% (active); in test [5], -13.4% (active); in [6] it was 66.3%. Also, the growth was -24.9% (active) in test [7]; 15.3% in [8]; 3.98% (active) in test [9]; -1.76% (active) in test [10]; 7.06% (active) in test [11]; -28.2% (active) in test [12]. In addition, the growth in [13] is -81% (active); in [14], 48.2%; in [15] it was -27.6% (active); in test [16] it was 112%; in [17], -74% (active); in [18], 7.81% (active). Also, the growth is 66.4% in [19] and -63.2% (active) in test [20].

`CC1(C)NCCC[C@]2(C)[C@H]3CC[C@H]4[C@H]5[C@H](C(=O)/C=C/c6cccnc6)CCC[C@]5(CO)CC[C@@]4(C)[C@]3(C)CC[C@@H]12`: the growth is 96.9% in test [1]; 79.2% in [2]; 58.5% in [3]; 57.8% in test [4]; 106% in [5]; 80.4% in test [6]. In addition, the growth in test [7] was 47.8%; in test [8] it was 93.9%; in test [9] it was 36%; in test [10], 7.39% (active); in test [11], -24.6% (active); in test [12], 13.1%. Further, the growth in test [13] was 55.5%; in test [14] it was 74.8%; in test [15], 75.3%; in test [16], 108%; in [17], 26.6%; in [18], 60.1%. For the same compound, the growth in test [19] was 74.4%; in [20] it was 82.4%.

Source of the values: PubChem BioAssay (NCI).
